# Results taken from the supplement of paper PMC9135407.
# Values joined by “and” are separate entries in the source; they are usually repeats but may differ in a detail not shown here. Equal values may be shown once. Where a name gives a salt, the structure may show the parent alone. Hit rate of the full screen: of about 5,800 compounds, about 620 (11%) showed activity. What follows is part of a selection rich in actives, with near analogues and random picks from the rest. Unmarked numbers belong to inactive results.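 The calls were made as follows: active = score above a cut-off or among the top three wells of a plate; in these data no inactive exceeds 0.85.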
# Tested on: primary human hepatic stellate cells (donor 1)
# Experiment: scaled lipid accumulation score (0 = DMSO-like, 1 = nortriptyline-like); higher = stronger HSC inactivation (lipid re-accumulation), active = hit call of the paper
# Conditions: 48 h
# [1] = library stock concentration: 80 uM
# [2] = library stock concentration: 400 uM
# [3] = library stock concentration: 2 mM
# [4] = library stock concentration: 3.33 mM
# [5] = library stock concentration: 10 mM
# [6] = library stock concentration: 1 mM
compound,measurement,setting,value
CC(=O)Nc1nc(C)c(-c2ccc(Cl)c(S(=O)(=O)NCCO)c2)s1,scaled lipid accumulation score,[1],≤ -0.016
same,scaled lipid accumulation score,[2],≤ -0.016
same,scaled lipid accumulation score,[3],≤ -0.016
same,scaled lipid accumulation score,[4],≤ 0
same,scaled lipid accumulation score,[5],≤ 0 and ≤ -0.016
O=c1oc2c(O)c(O)cc3c(=O)oc4c(O)c(O)cc1c4c23 [Ellagic acid],scaled lipid accumulation score,[1],≤ 0
same,scaled lipid accumulation score,[2],≤ 0
same,scaled lipid accumulation score,[3],≤ 0
same,scaled lipid accumulation score,[5],≤ 0
O=C(c1cccc(Cl)c1F)N1CCN(Cc2cccc(Nc3nccs3)n2)CC1,scaled lipid accumulation score,[4],≤ 0
same,scaled lipid accumulation score,[5],0.453
CN(C)c1ccc(-c2nc3c(N4CCN(CC(=O)Nc5nccs5)CC4)c(Cl)cnc3[nH]2)cc1,scaled lipid accumulation score,[4],0.858 (active)
same,scaled lipid accumulation score,[5],0.949 (active)
"CCCCC/C=C/C=C1/C(=O)C=C[C@@H]1C/C=C\CCCC(=O)O [15-deoxy-.DELTA.12,14-Prostaglandin J2]",scaled lipid accumulation score,[6],≤ 0
CSc1ccc(C(=O)c2[nH]c(=O)[nH]c2C)cc1 [Enoximone],scaled lipid accumulation score,[5],0.125
Cc1cc(NC2CCCCC2)nc(-n2nc(C)cc2C)n1,scaled lipid accumulation score,[5],≤ -0.03
COc1c(C)cnc(Cn2cnc3c(Cl)nc(N)nc32)c1C [listing 1 of 2 here],scaled lipid accumulation score,[5],0.768
COc1c(C)cnc(Cn2cnc3c(Cl)nc(N)nc32)c1C [listing 2 of 2 here],scaled lipid accumulation score,[4],0.885 (active)
COc1ccc2[nH]c([S+]([O-])Cc3ncc(C)c(OC)c3C)nc2n1 (stereo not given) [Tenatoprazole],scaled lipid accumulation score,library stock concentration: 5.8 mM,0.081
N#CC(=Cc1cc(Cl)cc(Cl)c1)c1cccnc1,scaled lipid accumulation score,library stock concentration: 18.2 mM,0.033
CN(C[C@@H]1COCCO1)S(=O)(=O)Nc1ccc2ccc3ncc(-c4cnn(C)c4)cc3c(=O)c2c1,scaled lipid accumulation score,[4],≤ 0
same,scaled lipid accumulation score,[5],≤ 0
O.O.O.O.O.O.O.O.O.O.O.O.O.O.O.O.O=S(=O)([O][Al])OC[C@H]1O[C@@](COS(=O)(=O)[O][Al])(O[C@H]2O[C@H](COS(=O)(=O)[O][Al])[C@@H](OS(=O)(=O)[O][Al])[C@H](OS(=O)(=O)[O][Al])[C@H]2OS(=O)(=O)[O][Al])[C@@H](OS(=O)(=O)[O][Al])[C@@H]1OS(=O)(=O)[O][Al] [Sucralfate sodium (10% w/v in dmso)],scaled lipid accumulation score,library stock concentration: 900 uM,≤ 0
COc1ccc2[nH]c(I)c(CCNC(C)=O)c2c1 [2-Iodomelatonin],scaled lipid accumulation score,[5],0.011
COc1ccc2c(c1)c(C1=C(c3c[nH]c4ccccc34)C(=O)NC1=O)cn2CCCN(C)C,scaled lipid accumulation score,[6],0.018
same,scaled lipid accumulation score,[4],0.054 and ≤ 0
same,scaled lipid accumulation score,[5],0.706
CN(C)CCCn1cc(C2=C(c3c[nH]c4ccccc34)C(=O)NC2=O)c2ccccc21 [listing 1 of 2 here],scaled lipid accumulation score,[4],0.071
same,scaled lipid accumulation score,[5],0.777
same,scaled lipid accumulation score,library stock concentration: 12.1 mM,0.519
CN(C)CCCn1cc(C2=C(c3c[nH]c4ccccc34)C(=O)NC2=O)c2ccccc21 [listing 2 of 2 here],scaled lipid accumulation score,[5],1.04 (active)
CN(C)CCCn1cc(C2=C(c3c[nH]c4ccccc34)C(=O)NC2=O)c2ccccc21 [Bisindolylmaleimide I],scaled lipid accumulation score,[4],0.663
CCCCC[C@H](O)/C=C/C=C\C/C=C\C/C=C\CCCC(=O)O,scaled lipid accumulation score,library stock concentration: 100 uM,≤ -0.02
COc1nc(C)cnc1NS(=O)(=O)c1cccnc1-c1ccc(-c2nnco2)cc1 [Zibotentan (ZD4054)],scaled lipid accumulation score,[4],≤ 0
same,scaled lipid accumulation score,[5],≤ 0
OCC(O)C(O)CO (stereo not given) [Erythritol],scaled lipid accumulation score,[4],≤ 0
same,scaled lipid accumulation score,[5],≤ -0.001
CNCCCN1c2ccccc2CCc2ccccc21 [Desipramine hydrochloride],scaled lipid accumulation score,library stock concentration: 6.6 mM,0.471
same,scaled lipid accumulation score,[5],0.667
CNCCCN1c2ccccc2CCc2ccccc21.Cl,scaled lipid accumulation score,[5],0.969 (active)
CNCCCN1c2ccccc2CCc2ccccc21.Cl [Desipramine hydrochloride] [listing 1 of 2 here],scaled lipid accumulation score,,0.887 (active)
CNCCCN1c2ccccc2CCc2ccccc21.Cl [Desipramine hydrochloride] [listing 2 of 2 here],scaled lipid accumulation score,[5],1.15 (active)
CCCCC1CCC(c2nc(-c3ccncc3)no2)CC1 (stereo not given),scaled lipid accumulation score,[6],0.03
same,scaled lipid accumulation score,[5],≤ -0.001
CC(C)N(C[C@H]1O[C@@H](n2cnc3c(N)ncnc32)[C@H](O)[C@@H]1O)[C@H]1C[C@@H](CCc2nc3cc(C(C)(C)C)ccc3[nH]2)C1,scaled lipid accumulation score,[4],≤ 0
same,scaled lipid accumulation score,[5],0.467
CC(C)OC(=O)OCOP(=O)(CO[C@H](C)Cn1cnc2c(N)ncnc21)OCOC(=O)OC(C)C [Tenofovir Disoproxil Fumarate],scaled lipid accumulation score,[4],≤ 0
same,scaled lipid accumulation score,[5],≤ 0
CCc1c(Cl)c(O)c(Cl)c(O)c1C(=O)O[C@H]1[C@H](O)[C@H](OC)[C@H](OC/C2=C\C=C\C[C@H](O)/C(C)=C/[C@H](CC)[C@@H](O[C@@H]3OC(C)(C)[C@@H](OC(=O)C(C)C)[C@H](O)[C@@H]3O)/C(C)=C/C(C)=C/C[C@@H]([C@@H](C)O)OC2=O)O[C@@H]1C [Fidaxomicin],scaled lipid accumulation score,[4],≤ 0
same,scaled lipid accumulation score,[5],0.125
